Reference: PubChem BioAssay (NCATS)
Inconclusive results are not listed. Calls of active or inactive are those of the source. Calls follow the shape of the dose curve; as a rule, active = well fitted inhibition curve with a large enough effect; inconclusive = small, poorly fitted or top-dose-only effect; inactive = flat fitted curve, though single readings scatter.

System: Zika virus NS2B-NS3 protease (linked construct)
Experiment: Confirmatory screen NINDS AMC qHTS for Zika virus inhibitors (AID 1347152); also: nearly all actives have a fitted effect of over 70% in size;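 as to activity change, negative = inhibition: AMC fluorescence gain from cleaved Bz-Nle-KRR-AMC substrate over 15 min; top concentration of the series differs between compounds; 0% = no-inhibitor control and -100% = no-enzyme control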
Conditions: Purified linked NS2B-NS3, AMC substrate fluorescence; series mostly up to 56.6 µM; activity change, negative = inhibition: at the top concentration
From the text: Assay Submitters (PI): Avindra Nath, Ph.D., National Institute of Neurological Disorders and Stroke (NINDS), Bethesda, MD Radhakrishnan Padmanabhan, Ph.D., Georgetown University (GU), Washington D.C. Zika Virus causes congenital defects, including microcephaly and is associated with Guillain-Barre syndrome, eningoencephalitis and myelitis in infected adult. […] Using a target-based approach, we hope to establish a screening paradigm to uncover novel, cell-active NS2B-NS3 protease (Zika Virus) specific inhibitors from NCATS' collection of small molecules using qHTS. […] Four assay panel was created to identify potential Zika Virus inhibitors. Namely, (1) GU unlinked NS2B-NS3 AMC tagged protease qHTS, (2) GU unlinked NS2B-NS3 Rhodamine tagged protease qHTS, (3) NINDS linked NS2B-NS3 AMC tagged protease qHTS, (4) NINDS linked NS2B-NS3 Rhodamine tagged protease qHTS. Active compounds were re-acquired and re-screened to confirm inhibition. Inhibitors were further screened against various confirmatory and counterscreens in dose response format. Early Translation Branch (ETB) National Center for Advancing Translational Sciences (NCATS), Rockville, MD National Institute of Health (NIH), Bethesda, Maryland
Materials: For the linked assay, Nath lab (NINDS) provided the purified linked NS2B-NS3 protease which is consists of hydrophilic domain of NS2B linked to the NS3 protease domain by a flexible (-[…]-) linker. Control compound aprotinin is obtained from Thermo Scientific (#78432; Waltham, Massachusetts). NS2B-NS3 AMC substrate (Bz-Nle-Lys-Arg-Arg-AMC; Nle-KRR-AMC) purchased from Bachem (#I-1995; Torrance, CA). Ac-VKTGKR-AMC purchased from Genscript or Bachem, Ac-FAAGKR-AMC purchased from Genscript, Ac-GLVKRR-AMC purchased from Genscript, Ac-LKKR-AMC purchased from Genscript. NINDS AMC linked NS2B-NS3 protease qHTS protocol: Briefly, 3 microL of Zika virus linked NS2B-NS3 protease (1 nM for linked final concentration), in assay buffer (10 mM Tris-HCl pH 8.0 with 0.01% Tween 20) was dispensed into a 1,536-well solid-bottom black plate (Greiner Bio One, Monroe, NC). Twenty-three nL of compounds (final concentration range 7.28 nM to 114 microM) or control Aprotinin (final concentration range 3.47 nM to 114 microM) were transferred via Wako Pin-tool (Wako Automation, Richmond, VA). Samples were incubated (room temperature, protected from light) for 15 minutes followed by a 1 microL AMC substrate addition of (final concentration of 10 microM; Km = 18.3 µM). Plates were then read immediately on a ViewLux High-throughput CCD imager (PerkinElmer, Waltham, MA) equipped with standard UV fluorescence optics (340(30) nm excitation, 450(20) nm emission) then incubated (room temperature, protected from light) for 15 minutes (~20% conversion). The change in fluorescence intensity over the 15-minute reaction period was normalized against no-inhibitor and no-enzyme controls and the resulting percent inhibition data were fitted to a 4-parameter Hill equation. Aprotinin was used as the intraplate control.
Potency is read from the fitted curve at half-maximal effect.

Structure (SMILES)	activity change, negative = inhibition	Potency
N#CC(c1ccnc(OCc2ccc(CN3CCOCC3)cc2)n1)c1nc2ccccc2s1 (stereo not drawn)	-9.56% [at 110 µM] (inactive)	–
O=C(N/N=C/c1ccc(O)c(O)c1)c1cc2ccccc2cc1O	-12.7% [at 36.9 µM] (inactive)	–
CCc1c(-c2ccccc2)c(-c2ccccc2)nn1-c1ccccc1-c1cccc(OCC(=O)O)c1	–	13.9 µM (active)
CC1=C(C(=O)OCc2ccccc2)C(c2ccc(-c3ccccc3)cc2)NC(=O)N1CCCCCC(=O)O (stereo not drawn)	–	22.1 µM (active)
COc1cc(Nc2nc3ccccc3nc2NS(=O)(=O)c2ccc(NC(=O)c3ccc(OC)c(C)c3)cc2)cc(OC)c1	–	12.4 µM (active)
C=CC/C=C\C/C=C\CCCCCCCc1cccc(O)c1C(=O)O	–	10.9 µM (active)
O=C(O)/C=C/c1ccc(-c2ccc(O)c(C34CC5CC(CC(C5)C3)C4)c2)cc1	–	35 µM (active)
CC(C)c1cccc2c(-c3ccccc3)cc(-c3ccc(-c4ccc(C(=O)O)cc4)[nH]3)nc12	–	44.1 µM (active)
CC1(C)CCC(C)(C)c2cc(C3(c4ccc(C(=O)O)cc4)OCCO3)ccc21	–	44.1 µM (active)
C=C[C@H]1[C@H](O[C@@H]2O[C@H](CO)[C@@H](O)[C@H](O)[C@H]2O)OC=C(C(=O)OC)[C@H]1CCOC(=O)c1cc(O)c(O)c(O)c1	-5.16% (inactive)	–
COc1ccc(C(=O)n2c(C)c(Cc3cccc(O[C@@H](C)C(=O)O)c3)c3cc(OC(F)(F)F)ccc32)cc1	–	17.5 µM (active)
CCCCCCOc1cc2c(cc1N(C)c1ncc(C(=O)O)cn1)C(C)(C)CCC2(C)C	–	31.2 µM (active)
O=C(O)Cc1ccc2oc(-c3ccc(NC(=O)/C=C/c4ccc(Br)cc4)c(F)c3)nc2c1	–	15.6 µM (active)
